The record followed here is PubChem BioAssay.

Several values for one entry are separate records, joined by “and”; a condition that tells them apart may be missing. Equal values may be shown once. Unmarked numbers belong to inactive results. Activity calls are given as the source filed them. Unless noted, no stated cut-off is given here; in the data, active means inhibition above about 33%; inactive means the rest.

Assay [1] has as its target Nuclear receptor coactivator 3 (Homo sapiens) (UniProt Q9Y6Q9). The assay can be described thus: NCOA3 GAL4-fusion reporter inhibition – cell-based, luminescence, quadruplicate, confirmation (AID 588792;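 active means mean inhibition over 43.08%, the solvent-only control mean plus 3 SD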;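 further: 0% = DMSO treated cells and 100% = gossypol at 36 µM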). Conditions: HEK293 GAL4-SRC3 luciferase reporter, at 3.6 µM, hits give high values. In general terms: In a reporter assay the amount or activity of a reporter protein is the signal.

Assay [2] deals with transactivating tegument protein VP16 (Human herpesvirus 1), Gal4-VP16 luciferase reporter. The assay can be described thus: repression of VP16-driven luciferase reporter – cell-based, luminescence, high throughput, counter-screen for SRC3 inhibitor project (AID 588794; in the data active means inhibition above about 30%). The settings on record: mammalian cells, at 3.6 µM, hits give high values.
Assay [3] has as its target Nuclear receptor coactivator 1 (Homo sapiens) (UniProt Q15788). The assay can be described thus: NCOA1 GAL4-fusion reporter inhibition – cell-based, luminescence, quadruplicate, confirmation (AID 588820;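 active means mean inhibition above 46.68%, the untreated control wells mean plus 3 SD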;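 further: 0% = DMSO wells and 100% = gossypol 36 µM treated wells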). Conditions: HEK293 GAL4-SRC1 luciferase reporter, at 3.6 µM, hits give high values.
Assay [4] can be described thus: repression of VP16-driven luciferase reporter – cell-based, luminescence, high throughput, counter-screen for SRC1 inhibitor project (AID 588824; in the data active means inhibition above about 25%). The settings on record: cell-based VP16 transactivation luciferase luminescence; at 3.6 µM; hits give high values.
The nature of assay [5]: StAR promoter reporter inhibitors, counter-screen for LRH-1 inverse agonist project, cell-based, luminescence, high throughput (AID 651611; in the data active means inhibition above about 28%). The settings on record: StAR promoter luciferase reporter counterscreen, at 3.6 µM, hits give high values. In general terms: The purpose of a counterscreen is to sort out artefacts and off-target activity.
The target of assay [6] is Nuclear receptor subfamily 5 group A member 2 (Homo sapiens) (UniProt O00482). As to the kind of experiment: NR5A2 activity suppression in reporter cells – cell-based, luminescence, confirmation (AID 651613; in the data active means inhibition above about 42%;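 further: HEK293T cells co-transfected with LRH-1 and StAR promoter luciferase reporter; 0% = vehicle wells and 100% = parental cells lacking receptor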). The settings on record: cell-based LRH-1 luciferase reporter, inverse agonism; at 3.6 µM; hits give high values.
In assay [7] the target is Steroidogenic factor 1 (Homo sapiens) (UniProt Q13285). As to the kind of experiment: inverse agonism at SF1 nuclear receptor – cell-based, luminescence, high throughput, counter-screen for LRH-1 inverse agonist project (AID 651614; in the data active means inhibition above about 44%;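 further: cells cotransfected with StAR promoter reporter and SF1 expression vector; 0% = vehicle on cells with receptor and 100% = vehicle on cells lacking receptor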). The settings on record: cell-based SF1 luciferase reporter, at 3.6 µM, hits give high values.
Assay [8] in a line: compounds suppressing VP16-driven luciferase signal – cell-based, luminescence, high throughput, counter-screen for LRH-1 inverse agonist project (AID 651615). The settings on record: Gal4-VP16 luciferase reporter cells, at 3.6 µM, hits give high values.
The subject of assay [9] is transactivating tegument protein VP16 (Human herpesvirus 1). The assay can be described thus: compounds suppressing VP16-driven luciferase signal – cell-based, luminescence, single concentration, counter-screen for SRC2 inhibitor project (AID 652007; in the data active means inhibition above about 36%). Conditions: cell-based VP16 transactivation luciferase reporter, at 8.9 µM, hits give high values.
The target in assay [10] is Nuclear receptor coactivator 2 (Homo sapiens) (UniProt Q15596). As to the kind of experiment: inhibition of GAL4-SRC2 driven luciferase expression – cell-based, luminescence, HEK293, triplicate, confirmation (AID 652008;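 active means mean inhibition above 46.5%, the solvent-only control mean plus 3 SD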;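 further: 0% = DMSO-treated cells and 100% = Gossypol at 36 µM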). The settings on record: HEK293 GAL4-SRC2 luciferase reporter, at 8.9 µM, hits give high values.

As usually defined, the inhibition is the relative decrease from the control value, in per cent.

Chain of Nuclear receptor subfamily 5 group A member 2 (Homo sapiens) (O00482 whole entry, looked up): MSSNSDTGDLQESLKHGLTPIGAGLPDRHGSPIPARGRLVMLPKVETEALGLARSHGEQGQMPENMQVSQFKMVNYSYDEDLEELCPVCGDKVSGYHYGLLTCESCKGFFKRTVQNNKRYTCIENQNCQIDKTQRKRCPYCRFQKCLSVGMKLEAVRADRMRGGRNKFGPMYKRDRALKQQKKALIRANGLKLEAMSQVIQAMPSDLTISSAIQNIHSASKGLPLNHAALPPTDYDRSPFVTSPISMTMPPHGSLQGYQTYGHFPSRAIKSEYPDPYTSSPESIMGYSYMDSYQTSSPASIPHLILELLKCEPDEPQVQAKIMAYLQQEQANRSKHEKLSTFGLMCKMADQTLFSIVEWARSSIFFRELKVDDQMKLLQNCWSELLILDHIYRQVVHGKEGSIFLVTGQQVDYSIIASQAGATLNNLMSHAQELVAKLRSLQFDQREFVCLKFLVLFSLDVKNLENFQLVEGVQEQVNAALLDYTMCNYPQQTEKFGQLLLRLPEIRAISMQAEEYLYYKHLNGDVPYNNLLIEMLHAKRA
Chain of Steroidogenic factor 1 (Homo sapiens) (Q13285 whole entry, looked up, the tested form may be a part): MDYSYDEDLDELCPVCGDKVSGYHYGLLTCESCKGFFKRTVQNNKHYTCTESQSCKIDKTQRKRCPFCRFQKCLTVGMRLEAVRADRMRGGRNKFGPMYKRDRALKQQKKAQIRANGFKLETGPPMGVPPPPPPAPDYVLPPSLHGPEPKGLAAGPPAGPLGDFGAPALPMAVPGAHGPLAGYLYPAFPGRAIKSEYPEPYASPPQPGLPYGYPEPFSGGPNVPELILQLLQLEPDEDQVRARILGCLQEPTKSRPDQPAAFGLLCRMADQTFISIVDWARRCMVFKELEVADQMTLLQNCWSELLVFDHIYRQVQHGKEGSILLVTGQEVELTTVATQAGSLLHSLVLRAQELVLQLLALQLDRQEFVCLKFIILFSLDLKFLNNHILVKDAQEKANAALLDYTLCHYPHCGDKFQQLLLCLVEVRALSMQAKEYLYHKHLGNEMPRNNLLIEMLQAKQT
Chain of Nuclear receptor coactivator 2 (Homo sapiens) (Q15596 whole entry, looked up, the tested form may be a part): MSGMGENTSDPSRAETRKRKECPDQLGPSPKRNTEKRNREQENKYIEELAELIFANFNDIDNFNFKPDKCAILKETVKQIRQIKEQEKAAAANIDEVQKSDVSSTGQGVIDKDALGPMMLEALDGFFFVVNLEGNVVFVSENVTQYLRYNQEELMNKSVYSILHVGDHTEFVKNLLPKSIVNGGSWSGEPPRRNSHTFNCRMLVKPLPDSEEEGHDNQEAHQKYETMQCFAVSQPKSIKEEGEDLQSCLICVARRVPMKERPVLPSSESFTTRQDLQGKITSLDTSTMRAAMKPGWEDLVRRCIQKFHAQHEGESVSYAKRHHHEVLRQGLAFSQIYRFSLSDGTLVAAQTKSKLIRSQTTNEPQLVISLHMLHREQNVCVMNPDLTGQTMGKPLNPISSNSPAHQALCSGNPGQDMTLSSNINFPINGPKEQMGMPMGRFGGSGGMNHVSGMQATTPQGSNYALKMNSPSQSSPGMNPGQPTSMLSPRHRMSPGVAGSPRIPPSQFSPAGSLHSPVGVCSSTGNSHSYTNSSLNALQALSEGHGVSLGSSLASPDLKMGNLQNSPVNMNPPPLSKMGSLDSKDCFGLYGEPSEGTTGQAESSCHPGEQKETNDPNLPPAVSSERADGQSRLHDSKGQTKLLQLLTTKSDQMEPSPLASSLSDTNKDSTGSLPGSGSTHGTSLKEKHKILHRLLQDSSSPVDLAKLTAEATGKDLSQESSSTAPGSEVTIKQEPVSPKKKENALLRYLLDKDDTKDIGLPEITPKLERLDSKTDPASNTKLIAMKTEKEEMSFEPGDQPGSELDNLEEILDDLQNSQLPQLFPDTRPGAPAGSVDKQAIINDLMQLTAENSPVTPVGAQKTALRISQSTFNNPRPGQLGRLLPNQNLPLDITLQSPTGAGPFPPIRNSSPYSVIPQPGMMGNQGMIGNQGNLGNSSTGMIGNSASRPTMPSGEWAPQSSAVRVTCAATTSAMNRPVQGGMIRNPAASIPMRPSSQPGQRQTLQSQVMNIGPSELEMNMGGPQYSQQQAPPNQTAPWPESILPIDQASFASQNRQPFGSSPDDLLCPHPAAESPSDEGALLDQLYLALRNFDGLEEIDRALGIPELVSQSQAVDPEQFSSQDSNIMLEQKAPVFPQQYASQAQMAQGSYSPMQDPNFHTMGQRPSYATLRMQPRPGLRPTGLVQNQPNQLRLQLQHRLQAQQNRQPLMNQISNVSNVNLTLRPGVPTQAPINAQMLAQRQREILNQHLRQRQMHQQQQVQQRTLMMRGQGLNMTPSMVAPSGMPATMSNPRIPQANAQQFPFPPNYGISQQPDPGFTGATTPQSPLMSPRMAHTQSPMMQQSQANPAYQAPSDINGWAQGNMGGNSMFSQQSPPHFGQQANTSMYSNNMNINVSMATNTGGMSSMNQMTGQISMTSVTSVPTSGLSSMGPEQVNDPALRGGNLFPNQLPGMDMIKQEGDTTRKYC
Chain of Nuclear receptor coactivator 1 (Homo sapiens) (Q15788 whole entry, looked up, the tested form may be a part): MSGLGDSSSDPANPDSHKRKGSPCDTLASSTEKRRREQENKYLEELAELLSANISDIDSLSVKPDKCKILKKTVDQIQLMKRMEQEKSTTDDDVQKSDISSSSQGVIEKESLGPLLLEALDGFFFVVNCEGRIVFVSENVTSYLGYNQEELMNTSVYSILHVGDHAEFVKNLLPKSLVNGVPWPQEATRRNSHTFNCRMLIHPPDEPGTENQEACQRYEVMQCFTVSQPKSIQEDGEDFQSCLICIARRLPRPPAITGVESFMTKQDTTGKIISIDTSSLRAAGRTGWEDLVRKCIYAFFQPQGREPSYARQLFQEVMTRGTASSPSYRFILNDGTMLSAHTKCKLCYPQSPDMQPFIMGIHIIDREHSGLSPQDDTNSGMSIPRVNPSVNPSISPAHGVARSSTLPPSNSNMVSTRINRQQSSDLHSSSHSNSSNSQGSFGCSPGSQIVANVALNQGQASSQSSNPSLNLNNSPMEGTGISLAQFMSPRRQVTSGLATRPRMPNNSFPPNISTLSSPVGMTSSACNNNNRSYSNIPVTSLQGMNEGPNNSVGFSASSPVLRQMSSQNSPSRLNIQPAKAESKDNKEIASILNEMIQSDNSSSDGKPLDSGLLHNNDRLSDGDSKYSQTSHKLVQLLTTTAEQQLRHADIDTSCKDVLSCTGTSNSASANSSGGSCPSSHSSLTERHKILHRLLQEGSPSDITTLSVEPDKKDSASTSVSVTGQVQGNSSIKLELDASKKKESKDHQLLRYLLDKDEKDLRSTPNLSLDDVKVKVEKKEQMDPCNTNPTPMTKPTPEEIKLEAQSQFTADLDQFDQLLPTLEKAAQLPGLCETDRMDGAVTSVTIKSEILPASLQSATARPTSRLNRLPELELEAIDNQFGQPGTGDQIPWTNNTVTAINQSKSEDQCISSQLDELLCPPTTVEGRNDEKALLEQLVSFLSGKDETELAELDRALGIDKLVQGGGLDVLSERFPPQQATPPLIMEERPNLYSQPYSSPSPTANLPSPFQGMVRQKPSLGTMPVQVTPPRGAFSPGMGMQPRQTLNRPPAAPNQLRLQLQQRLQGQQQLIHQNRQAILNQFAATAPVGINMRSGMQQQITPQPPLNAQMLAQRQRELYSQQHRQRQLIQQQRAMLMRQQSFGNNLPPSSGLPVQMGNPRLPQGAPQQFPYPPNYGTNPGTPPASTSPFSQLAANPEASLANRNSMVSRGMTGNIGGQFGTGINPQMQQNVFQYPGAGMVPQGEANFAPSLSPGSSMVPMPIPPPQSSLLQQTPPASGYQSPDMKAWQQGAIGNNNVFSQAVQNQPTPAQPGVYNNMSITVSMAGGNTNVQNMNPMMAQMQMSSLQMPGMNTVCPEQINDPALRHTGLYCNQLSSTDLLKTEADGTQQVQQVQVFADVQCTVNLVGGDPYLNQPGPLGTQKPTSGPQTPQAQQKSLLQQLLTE

For the molecule `COC1CC2C=C(C)C=CC=CC(=O)NC(c3ccccc3)CC=CCCC(O)CC(=O)C2=C1O` (stereo not drawn), the inhibition in assay [1] was 75.1% (active); in [2], 84% (active); in assay [3], 29.9%; in assay [4], 84.7% (active); in [5], 81.7% (active); in assay [6], 107% (active). The values for the inhibition in assay [7] and in assay [8] were 95.6% (active) and 89.8% (active), respectively.

Turning to `CCN1/C(=C/C=C/C2=[N+](CC)c3ccccc3C2(C)C)C(C)(C)c2ccccc21`, the inhibition in [1] was 97.1% (active); in assay [2], 87.3% (active); in assay [3], 51.5% (active); in assay [4] it was 87.5% (active); in assay [5], 86.7% (active); in assay [6] it was 110% (active). Moreover, the inhibition is 96.1% (active) in assay [7] and 96.7% (active) in [8].

For `CCC(C)(O)C(=O)OC1C(=O)OC2CC3C(C)=CC(O)C(O)C3(C)C3C4(O)OCC23C1C(C)C4O` (stereo not drawn), the inhibition in assay [1] is 38.8%; in assay [2], 65.8% (active); in [3], 36.7%; in assay [4], 72% (active); in [5], 79.5% (active); in [6], 103% (active). For the same molecule, the inhibition in assay [7] was 92.4% (active); in assay [8], 87% (active).

For the molecule `CC12CCC3C(CCC4(O)CC(O)CCC34C=NO)C1(O)CCC2C1=COC(=O)C1` (stereo not drawn), the inhibition in assay [1] was 94.5% (active); in assay [2] it was 84.4% (active); in assay [3] it was 61.1% (active); in [4], 82.2% (active); in [5], 96.3% (active); in assay [6], 110% (active). Moreover, the inhibition in assay [7] is 98.2% (active); in [8], 89.2% (active); in [9], 54.3% (active); in [10] it was 29.4%.

For the molecule `O=[N+]([O-])c1ccc(N(CCO)CCO)c2c1no[n+]2[O-]`, the inhibition is 52.6% (active) in [1]; 27.8% in [2]; 29.1% in assay [3]; 14.5% in assay [4]; 70.7% (active) in assay [5]; 76.2% (active) in [6]. For the same molecule, the inhibition in assay [7] is 74.4% (active); in assay [8] it was 28.9%; in assay [9] it was 29.9%; in assay [10], 56.3% (active).

With `CC1C(OC(=O)CCC(=O)NC(C)(C)CO)O[C@H]2OC3(C)CC[C@H]4[C@H](C)CCC1C24OO3` (stereo partly drawn), the inhibition in [1] is 55.9% (active); in [2], 79.9% (active); in [3], 51.9% (active); in assay [4] it was 81.2% (active); in [5], 76.2% (active); in [6], 101% (active). Besides, the inhibition is 91% (active) in [7] and 84% (active) in assay [8].

On to `CC(C)(C)c1cc(C=C(C#N)C#N)cc(C(C)(C)C)c1O`, for which the inhibition in assay [1] is 64.3% (active); in [2], 82.4% (active); in assay [3], 0.93%; in assay [4], 81% (active); in [5], 80.2% (active); in assay [6], 102% (active). For the same molecule, the inhibition was 91.4% (active) in assay [7] and 88.2% (active) in assay [8].

For the molecule `COc1ccc(-[n+]2c(-c3ccccc3)cc(-c3ccc(C)cc3)cc2-c2ccccc2)cc1`, the inhibition in assay [1] is 85.5% (active); in assay [2], 87.3% (active); in assay [3], 71.9% (active); in assay [4], 88.3% (active); in assay [5] it was 82.7% (active); in [6], 111% (active). For the same molecule, the inhibition was 96.9% (active) in [7] and 98.2% (active) in assay [8].

For `CN(C)c1ccc(/C=C/c2cc[n+](C)c3ccccc23)cc1`, the inhibition in [1] is 55.9% (active) and 45.3% (active); in [2] it was 74% (active) and 71.3% (active); in assay [3], 40.2% and 45.5%; in assay [4] it was 77.9% (active) and 78.6% (active); in [5], 72.7% (active) and 74.2% (active); in [6], 102% (active) and 107% (active). The inhibition is 86.9% (active) and 89.7% (active) in assay [7]; 82% (active) and 84% (active) in [8].

On to `CCOc1ccc(-c2cc(C)[n+](CCc3ccc(OC)c(OC)c3)c(-c3ccc(OCC)cc3)c2)cc1`, for which the inhibition in assay [1] was 53.6% (active); in assay [2], 69.7% (active); in assay [3], 60% (active); in assay [4], 73.4% (active); in [5], 70% (active); in assay [6], 104% (active). For the same molecule, the inhibition in assay [7] was 92.3% (active); in assay [8] it was 85.4% (active).

Consider `Clc1ccc(C[n+]2c(-c3ccccc3)cc(-c3ccccc3)cc2-c2ccccc2)cc1`, for which the inhibition was 83.5% (active) in assay [1]; 66% (active) in assay [2]; 53.1% (active) in assay [3]; 73.6% (active) in assay [4]; 70.8% (active) in assay [5]; 110% (active) in [6]. The inhibition is 89.8% (active) in [7] and 94% (active) in [8].

In the case of `CCC(C)C1NC(=O)C(NC(=O)C(CC(C)C)N(C)C(=O)C2CCCN2C(=O)C(C)O)C(C)OC(=O)C(Cc2ccc(OC)cc2)N(C)C(=O)C2CCCN2C(=O)C(CC(C)C)NC(=O)[C@H](C)C(=O)[C@H](C(C)C)OC(=O)CC1O` (stereo partly drawn), the inhibition in assay [1] is 99.5% (active); in [2] it was 98.2% (active); in assay [3] it was 98.5% (active); in [4], 98.1% (active); in assay [5] it was 96.4% (active); in assay [6] it was 111% (active). Also, the inhibition in [7] is 98.4% (active); in assay [8], 99% (active); in assay [9] it was 82.2% (active); in assay [10], 79.6% (active).

As to `C[C@H]1[C@@H](OS(=O)(=O)O)C[C@@H]2C[C@H]([C@@H](O)c3cc(=O)[nH]c(=O)[nH]3)NC3=NC[C@H]1N32`, the inhibition in assay [1] was 88.3% (active); in assay [2], 71% (active); in [3] it was 58% (active); in [4], 70.5% (active); in [5], 92.3% (active); in assay [6], 107% (active). Further, the inhibition in assay [7] is 95.2% (active); in assay [8] it was 76.8% (active).

With `NC(=S)c1cn(C2OC(CO)C(O)C2O)c2ncnc(N)c12` (stereo not drawn), the inhibition was 97.4% (active) in assay [1]; 95.9% (active) in assay [2]; 89.7% (active) in [3]; 96.2% (active) in assay [4]; 93.2% (active) in assay [5]; 109% (active) in assay [6]. For the same molecule, the inhibition in assay [7] was 98% (active); in [8], 97.9% (active); in assay [9], 69.4% (active); in assay [10], 71.6% (active).

Consider `C[C@@H]1O[C@@H](O[C@H]2C[C@@H](O)[C@]3(CO)[C@@H]4C(CC[C@]3(O)C2)[C@@]2(O)CC[C@H](C3COC(=O)C3)[C@@]2(C)C[C@H]4O)[C@H](O)[C@H](O)[C@H]1O` (stereo partly drawn), for which the inhibition in assay [1] was 87.8% (active); in assay [2] it was 47.1% (active); in [3], 5.8%; in assay [4], 54.1% (active); in assay [5], 92% (active); in assay [6], 100% (active). In addition, the inhibition in [7] is 85.2% (active); in [8], 56.4% (active).
